Source: PubChem BioAssay
Values without a mark were called inactive. For some assays here: Entries with a potency or affinity are not part of this list. Active and inactive are the calls of the source. Unless noted, no rule for the calls is given here.

What was measured:
[1] = antimalarial activity against Dd2 strain (AID 2302;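 active = growth inhibition above 50% at the single 2 µM test dose, taken to imply half-maximal potency below 2 µM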;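 also: 0% = DMSO untreated growth and 100% = chloroquine plus artemisinin killed control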); settings: P. falciparum Dd2 in RBCs, LDH growth readout, 72 h; at 2 µM; stronger effect = higher value
[2] = HepG2 cytotoxicity, primary screen, cytotoxicity control for P. falciparum antimalarial project, cell-based, ATP luminescence (AID 2303;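 active = inhibition above 50%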;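 also: 0% = DMSO wells and 100% = digitonin-killed cells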); settings: HepG2 viability, 24-48 h, at 10 µM, stronger effect = higher value
[3] = target: L-lactate dehydrogenase (Plasmodium falciparum (isolate CDC / Honduras)) (UniProt Q27743); assay: PfLDH activity inhibition – cell lysate, 3D7 strain, counter-screen for P. falciparum growth inhibition project (AID 2304);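 also: 0% = vehicle and 100% = reference inhibitor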; settings: P. falciparum 3D7 crude extract, LDH APAD/NBT absorbance; at 2 µM; stronger effect = higher value
[4] = inhibition of 3D7 malaria parasite growth – strain 3D7 (AID 2306);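 also: 0% = DMSO wells and 100% = chloroquine plus artemisinin control wells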; settings: P. falciparum 3D7 erythrocytic growth, LDH absorbance, 72 h; at 2 µM; stronger effect = higher value
[5] = target: Calcium-dependent protein kinase 1 (Plasmodium falciparum (isolate 3D7)) (UniProt P62344); assay: PfCDPK1 kinase inhibitors, biochemical, TCAMS library (AID 1159585; cut-off not given, nearly all actives have IC50 up to about 0.98 µM;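 also: inhibitors leave more ATP so luminescence rises with inhibition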); settings: recombinant PfCDPK1, Kinase-Glo ATP depletion luminescence
[6] = target: Plasmodium falciparum protein kinase 6 (PK6, PF3D7_1337100) (UniProt Q8IDW1); assay: PfPK6 kinase inhibitors, biochemical, TCAMS library (AID 1159586); settings: recombinant PfPK6, Kinase-Glo ATP depletion luminescence
[7] = target: Protein kinase 7 (PK7), Plasmodium falciparum 3D7 (PF3D7_0213400) (UniProt Q7YTF7); assay: inhibition of Plasmodium PK7 catalytic activity – biochemical, TCAMS antimalarial set, Kinase-Glo luminescence (AID 1159587); settings: recombinant PfPK7, Kinase-Glo ATP depletion luminescence
[8] = target: Calcium-dependent protein kinase 4 (Plasmodium falciparum (isolate 3D7)) (UniProt Q8IBS5); assay: PfCDPK4 kinase inhibitors, biochemical, TCAMS library (AID 1159588; cut-off not given, nearly all actives have IC50 up to about 0.91 µM); settings: recombinant PfCDPK4, Kinase-Glo ATP depletion luminescence
Calcium-dependent protein kinase 4 (Plasmodium falciparum (isolate 3D7)), sequence (Q8IBS5 whole entry, looked up): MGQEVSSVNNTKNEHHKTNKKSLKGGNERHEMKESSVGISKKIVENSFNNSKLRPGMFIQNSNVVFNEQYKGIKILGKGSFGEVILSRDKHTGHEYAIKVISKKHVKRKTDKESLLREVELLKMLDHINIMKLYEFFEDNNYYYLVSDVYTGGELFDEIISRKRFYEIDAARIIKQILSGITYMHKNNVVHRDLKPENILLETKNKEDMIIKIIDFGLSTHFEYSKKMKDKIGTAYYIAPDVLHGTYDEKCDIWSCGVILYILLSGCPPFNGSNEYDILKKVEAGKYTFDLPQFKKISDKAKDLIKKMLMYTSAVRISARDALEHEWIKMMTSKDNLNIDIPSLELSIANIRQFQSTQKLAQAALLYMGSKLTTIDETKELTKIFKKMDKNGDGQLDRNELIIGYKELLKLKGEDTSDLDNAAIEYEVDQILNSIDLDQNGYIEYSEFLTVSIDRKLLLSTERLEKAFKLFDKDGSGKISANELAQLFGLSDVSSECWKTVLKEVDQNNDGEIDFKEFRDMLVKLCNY

Protein kinase 7 (PK7), Plasmodium falciparum 3D7 (PF3D7_0213400), sequence (Q7YTF7 1-343): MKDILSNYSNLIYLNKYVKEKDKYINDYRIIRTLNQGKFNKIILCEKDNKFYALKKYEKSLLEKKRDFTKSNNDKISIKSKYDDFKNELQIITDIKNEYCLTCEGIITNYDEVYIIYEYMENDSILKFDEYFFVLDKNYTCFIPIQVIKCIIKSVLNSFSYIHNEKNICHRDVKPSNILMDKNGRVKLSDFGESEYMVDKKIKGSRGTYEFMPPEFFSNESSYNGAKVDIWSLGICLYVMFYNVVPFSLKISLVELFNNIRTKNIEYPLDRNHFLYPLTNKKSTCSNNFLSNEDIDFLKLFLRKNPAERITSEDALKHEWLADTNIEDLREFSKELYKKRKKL
Calcium-dependent protein kinase 1 (Plasmodium falciparum (isolate 3D7)), sequence (P62344 whole entry, looked up): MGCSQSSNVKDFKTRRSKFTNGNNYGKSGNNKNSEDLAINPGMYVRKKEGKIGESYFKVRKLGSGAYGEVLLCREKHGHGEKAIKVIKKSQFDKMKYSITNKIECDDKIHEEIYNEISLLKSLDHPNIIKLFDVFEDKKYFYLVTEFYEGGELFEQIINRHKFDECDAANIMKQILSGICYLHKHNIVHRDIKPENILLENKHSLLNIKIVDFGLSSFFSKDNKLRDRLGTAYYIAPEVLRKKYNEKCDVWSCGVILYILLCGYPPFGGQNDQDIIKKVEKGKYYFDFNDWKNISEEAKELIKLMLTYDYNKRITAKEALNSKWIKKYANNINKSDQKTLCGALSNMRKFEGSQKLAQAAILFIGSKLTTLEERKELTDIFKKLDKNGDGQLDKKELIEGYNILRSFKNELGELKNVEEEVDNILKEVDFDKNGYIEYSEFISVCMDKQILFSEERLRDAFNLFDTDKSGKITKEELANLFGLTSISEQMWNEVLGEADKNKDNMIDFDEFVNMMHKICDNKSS
Plasmodium falciparum protein kinase 6 (PK6, PF3D7_1337100), sequence (Q8IDW1 1-305): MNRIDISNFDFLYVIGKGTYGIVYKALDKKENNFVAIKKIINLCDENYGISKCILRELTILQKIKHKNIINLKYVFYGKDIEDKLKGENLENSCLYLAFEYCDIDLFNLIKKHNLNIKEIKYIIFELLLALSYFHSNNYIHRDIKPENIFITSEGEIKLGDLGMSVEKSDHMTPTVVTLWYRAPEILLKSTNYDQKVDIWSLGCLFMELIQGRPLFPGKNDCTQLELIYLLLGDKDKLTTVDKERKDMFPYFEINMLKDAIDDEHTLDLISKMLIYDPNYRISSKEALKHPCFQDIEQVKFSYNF
L-lactate dehydrogenase (Plasmodium falciparum (isolate CDC / Honduras)), sequence (Q27743 whole entry, looked up): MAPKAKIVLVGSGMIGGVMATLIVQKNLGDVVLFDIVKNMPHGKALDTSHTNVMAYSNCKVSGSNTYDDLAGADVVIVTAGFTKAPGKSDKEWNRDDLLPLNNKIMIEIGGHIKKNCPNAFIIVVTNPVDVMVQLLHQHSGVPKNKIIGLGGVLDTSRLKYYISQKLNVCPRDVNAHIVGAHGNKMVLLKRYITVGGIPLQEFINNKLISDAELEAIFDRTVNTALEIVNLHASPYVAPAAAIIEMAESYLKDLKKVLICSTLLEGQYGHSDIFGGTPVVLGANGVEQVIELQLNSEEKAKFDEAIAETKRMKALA

SMILES	growth inhibition [1]	inhibition [2]	inhibition [3] [%]	growth inhibition [4]	outcome [5]	outcome [6]	outcome [7]	outcome [8]
Cc1[nH]c2ccccc2c1C(=O)C(C)Sc1n[nH]c(-c2ccccc2Br)n1 (stereo not given)	100% (active)	-7%	-3	101% (active)	inactive	inactive	inactive	inactive
Cc1cccc2[nH]c(-c3cccc(-c4ccc(NC(=O)NCc5cccc(F)c5)cc4)c3)nc12	83% (active)	40%	-4	101% (active)	inactive	inactive	inactive	inactive
CC(=O)Nc1ccc(Nc2c3ccccc3nc3ccccc23)cc1	62% (active)	41%	3	89% (active)	inactive	inactive	inactive	inactive
OCC1CCN(Cc2ccc(-c3cccc(-c4nc5ccc(C(F)(F)F)cc5[nH]4)c3)cc2)CC1	73% (active)	19%	-4	99% (active)	inactive	inactive	inactive	inactive
CC(C)CNCc1ccc(-c2cccc(CN(CCCN3CCN(C)CC3)C(=O)/C=C/c3ccccc3)c2)cc1	93% (active)	43%	0	95% (active)	inactive	inactive	inactive	inactive
COc1cc(F)c2ncc(Cl)c(CCN3CCC(NCc4ccc5c(c4)NC(=O)CO5)CC3)c2c1	79% (active)	32%	-2	95% (active)	inactive	inactive	inactive	inactive
CC(Oc1cc(-n2cnc3ccc(NC(=O)CCN4CCCCC4)cc32)sc1C(N)=O)c1ccccc1Cl (stereo not given)	98% (active)	95% (active)	1	99% (active)	inactive	inactive	inactive	inactive
CCOC(=O)c1ccc(NC(=O)Nc2cccc(-c3cccc(-c4nc5ccccc5[nH]4)c3)c2)cc1	99% (active)	76% (active)	-3	100% (active)	inactive	inactive	inactive	inactive
CC(CN1CCN(C)CC1)C(=O)Nc1ccc(-c2ccc(-c3nc4ccccc4[nH]3)cc2)cc1 (stereo not given)	87% (active)	13%	4	92% (active)	inactive	inactive	inactive	inactive
COc1cccc(CC(=O)N2CCC(n3c(C)nc4ccc(F)cc43)CC2)c1	99% (active)	-8%	-3	100% (active)	inactive	inactive	inactive	inactive
CN(C)c1ccc(-c2ccc(C(=O)NC3CCN(Cc4ccccc4F)CC3)s2)cc1	19%	30%	-4	88% (active)	inactive	inactive	inactive	inactive
O=C(CCCCCNC(=O)c1ccc(O)c(-c2ccc(Cl)c(Cl)c2)c1)NCc1cccc(C(F)(F)F)c1	10%	2%	2	92% (active)	inactive	inactive	inactive	inactive
COc1c(C2CCN(CCCCNC(=O)c3cc(-c4ccc(Cl)cc4)sc3C)CC2)ccc2c1CCCC2	65% (active)	61% (active)	2	101% (active)	inactive	inactive	inactive	inactive
CCN(CC)CCN(Cc1ccc(-c2ccc(C(F)(F)F)cc2)cc1)C(=O)Cn1cc(CCCCc2cccc(F)c2F)c(=O)c2ccccc21	22%	18%	-5	90% (active)	inactive	inactive	inactive	inactive
Cc1noc(-c2ccccc2)c1NC(=O)NC1CCN(CCCCCNC(=O)/C=C/c2ccc(Cl)c(Cl)c2)CC1	-3%	-3%	-3	93% (active)	inactive	inactive	inactive	inactive
CCN1CCCC(Nc2ccnc3cc4ccccc4cc23)C1 (stereo not given)	100% (active)	38%	2	101% (active)	inactive	inactive	inactive	inactive
CCN1CCC(N(Cc2ccc(-c3ccc(C(F)(F)F)cc3)cc2)C(=O)Cn2c(CCc3cccc(F)c3F)cc(=O)c3ccc(OCc4ccccc4)cc32)CC1	86% (active)	60% (active)	3	102% (active)	inactive	inactive	inactive	inactive
O=C(/C=C/c1ccc(Cl)c(Cl)c1)NC1CCC(CN2CCC(Cc3cc4ccccc4[nH]3)CC2)CC1 (stereo not given)	74% (active)	99% (active)	-8	100% (active)	inactive	inactive	inactive	inactive
O=C1SC(=Cc2ccc(O)c(O)c2)C(=O)N1c1ccccc1	17%	12%	-5	91% (active)	inactive	inactive	inactive	inactive
CS(=O)(=O)N1CC2(CCN(CCC(NC(=O)NCc3ccc(Cl)c(Cl)c3)c3ccc(Cl)c(Cl)c3)CC2)c2ccccc21 (stereo not given)	59% (active)	19%	-8	89% (active)	inactive	inactive	inactive	inactive

SMILES	growth inhibition [1]	inhibition [2]	inhibition [3] [%]	growth inhibition [4]	outcome [5]	outcome [6]	outcome [7]	outcome [8]
COC(=O)c1cccc(CNCc2ccc(-c3ccc(-c4nc5ccccc5[nH]4)s3)cc2)c1	79% (active)	20%	4	100% (active)	inactive	inactive	inactive	inactive
c1ccc(CN2CCC(NCc3cccc(-c4cncc5ccccc45)c3)CC2)cc1	11%	29%	3	92% (active)	inactive	inactive	inactive	inactive
CC1(C)CCC(=Cc2ccc(Cl)cc2)CC1(O)Cn1ccnc1 (stereo not given)	74% (active)	0%	-4	99% (active)	inactive	inactive	inactive	inactive
CCN1CCN(c2cc(C)c3cc(NC(=O)c4cccc(C(F)(F)F)c4)ccc3n2)CC1	85% (active)	24%	0	101% (active)	inactive	inactive	inactive	inactive
O=C(/C=C/c1ccc(Cl)c(Cl)c1)NCCCCCN1CCC(NC(=O)Nc2cc(Cl)cc(Cl)c2)CC1	5%	98% (active)	-8	94% (active)	inactive	inactive	inactive	inactive
Oc1ccc(Nc2nc(NCc3ccccc3)c3ccccc3n2)cc1	100% (active)	33%	3	101% (active)	inactive	inactive	inactive	inactive
Nc1cc(-c2ccc(-c3cccs3)s2)nc2ccccc12	50% (active)	32%	5	100% (active)	inactive	inactive	inactive	inactive
Cn1nc(-c2ccc(CNC3CCc4ccccc43)cc2)c2cnc(NCCCN3CCCC3)nc21 (stereo not given)	22%	27%	-4	92% (active)	inactive	inactive	inactive	inactive
Cc1cc(NC(=O)c2ccco2)ccc1OC1CCN(Cc2ccccc2)CC1	95% (active)	3%	-9	93% (active)	inactive	inactive	inactive	inactive
CN1CCN(CCCCCCNc2c3ccccc3nc3ccccc23)CC1	-4%	35%	-3	101% (active)	inactive	inactive	inactive	inactive
Cc1cc(OCCCN2CCCCC2C)ccc1NC(=O)COc1ccc(Cl)cc1C(=O)c1cc(Cl)cc(C#N)c1 (stereo not given)	14%	23%	-2	91% (active)	inactive	inactive	inactive	inactive
COc1ccc2ncc(F)c(CCN3C[C@@H]4CCC[C@]4(CNCc4ccc5c(n4)NC(=O)CS5)C3)c2n1	28%	18%	2	87% (active)	inactive	inactive	inactive	inactive
CN1CCN(Cc2cc3cc(NC(=O)/C=C/c4ccc(Cl)cc4)ccc3s2)CC1	20%	51% (active)	2	100% (active)	inactive	inactive	inactive	inactive
Cc1cc(-c2nc3ccc(C(=O)NCc4ccccc4)cc3n2C2CCN(C(=O)c3ccc(-c4ccccc4)cc3)CC2)ccn1	97% (active)	36%	1	95% (active)	inactive	inactive	inactive	inactive
Nc1ccc(-c2nc3ccc(Oc4ccc5nc(-c6ccc(N)cc6)[nH]c5c4)cc3[nH]2)cc1	99% (active)	18%	7	100% (active)	inactive	inactive	inactive	inactive
CC1(C)N=C(N)NC(NOCc2ccc(Cl)c(Cl)c2)=N1	27%	5%	2	96% (active)	inactive	inactive	inactive	inactive
COc1cc(C=CC(=O)N2CCC(CCN3CCC(c4c[nH]c5ccccc45)CC3)CC2)cc(OC)c1	23%	39%	-5	92% (active)	inactive	inactive	inactive	inactive
COc1ccc2nccc(N3CCC(SCCNCc4ccc5c(n4)NC(=O)CO5)C3)c2n1 (stereo not given)	9%	30%	-2	101% (active)	inactive	inactive	inactive	inactive
COc1ccc(CCNCCCCNCCc2ccc(OC)c3ccccc23)c2ccccc12	33%	100% (active)	-1	100% (active)	inactive	inactive	inactive	inactive
COc1ccccc1N1CCN(CCCCN(C(=O)Nc2cccc(Cl)c2)C(=O)Nc2cccc(Cl)c2)CC1	65% (active)	4%	7	100% (active)	inactive	inactive	inactive	inactive
